Legend:
Assay in all cases: log2 ratio of Biotin-Ahx-Ub-VS probe labelling (fragment/DMSO); higher = less target engagement (more negative = stronger competition), active = hit call of the paper (q ≤ 0.05, log2 ratio ≤ -1)
Conditions in all cases: compound concentration: 200 uM; treatment time: 3 h
USP34 = USP34 (UniProt Q70CQ2)
Procedure, shortened: (§1)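 Values give the average log2 ratio of fragment to vehicle, assessed by unpaired t-test on global-median-normalised Spectronaut label-free quantities. Proteins needed ≥2 unique peptides. HEK293T lysate (495 µg per sample) was treated in triplicate with fragment at 200 µM or vehicle for 3 h and then with Biotin-Ahx-Ub-VS at 0.5 µM final for 1 h. Labelled DUBs were NeutrAvidin-enriched, digested and run by diaPASEF LC-MS/MS.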

USP36 = biological target: T1, USP36 (UniProt Q9P275)
T1 sequence (whole entry): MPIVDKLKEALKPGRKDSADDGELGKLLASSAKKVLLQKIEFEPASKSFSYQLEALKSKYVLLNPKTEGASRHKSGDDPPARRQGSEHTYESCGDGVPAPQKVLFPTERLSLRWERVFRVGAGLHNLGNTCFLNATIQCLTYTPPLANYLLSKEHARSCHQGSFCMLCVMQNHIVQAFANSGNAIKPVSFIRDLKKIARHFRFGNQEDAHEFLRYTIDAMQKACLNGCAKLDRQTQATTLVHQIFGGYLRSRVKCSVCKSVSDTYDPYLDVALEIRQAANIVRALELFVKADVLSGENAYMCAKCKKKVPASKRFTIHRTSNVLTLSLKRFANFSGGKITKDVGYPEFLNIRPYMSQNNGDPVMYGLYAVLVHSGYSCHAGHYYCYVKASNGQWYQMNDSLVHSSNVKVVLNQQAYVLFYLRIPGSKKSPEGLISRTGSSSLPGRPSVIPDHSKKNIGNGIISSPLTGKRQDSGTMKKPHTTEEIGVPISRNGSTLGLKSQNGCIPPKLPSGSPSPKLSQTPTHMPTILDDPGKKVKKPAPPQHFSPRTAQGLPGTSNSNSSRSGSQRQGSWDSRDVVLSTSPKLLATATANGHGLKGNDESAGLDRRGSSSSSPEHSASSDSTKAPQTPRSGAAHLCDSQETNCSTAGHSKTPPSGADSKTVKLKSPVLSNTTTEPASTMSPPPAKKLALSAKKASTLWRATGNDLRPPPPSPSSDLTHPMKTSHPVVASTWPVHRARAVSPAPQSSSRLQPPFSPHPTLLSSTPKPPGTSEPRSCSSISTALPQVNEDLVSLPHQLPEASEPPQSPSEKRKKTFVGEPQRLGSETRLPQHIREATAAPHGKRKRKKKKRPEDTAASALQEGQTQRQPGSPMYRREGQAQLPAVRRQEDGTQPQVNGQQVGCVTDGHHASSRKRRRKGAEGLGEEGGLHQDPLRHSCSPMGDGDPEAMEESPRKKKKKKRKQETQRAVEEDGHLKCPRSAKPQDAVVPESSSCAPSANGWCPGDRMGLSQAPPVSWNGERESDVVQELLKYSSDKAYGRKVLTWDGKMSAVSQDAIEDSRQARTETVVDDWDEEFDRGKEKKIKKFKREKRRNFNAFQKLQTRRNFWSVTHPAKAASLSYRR
Procedure, shortened: as §1

USP38 = biological target: T2, USP38 (UniProt Q8NB14)
T2 sequence (whole entry): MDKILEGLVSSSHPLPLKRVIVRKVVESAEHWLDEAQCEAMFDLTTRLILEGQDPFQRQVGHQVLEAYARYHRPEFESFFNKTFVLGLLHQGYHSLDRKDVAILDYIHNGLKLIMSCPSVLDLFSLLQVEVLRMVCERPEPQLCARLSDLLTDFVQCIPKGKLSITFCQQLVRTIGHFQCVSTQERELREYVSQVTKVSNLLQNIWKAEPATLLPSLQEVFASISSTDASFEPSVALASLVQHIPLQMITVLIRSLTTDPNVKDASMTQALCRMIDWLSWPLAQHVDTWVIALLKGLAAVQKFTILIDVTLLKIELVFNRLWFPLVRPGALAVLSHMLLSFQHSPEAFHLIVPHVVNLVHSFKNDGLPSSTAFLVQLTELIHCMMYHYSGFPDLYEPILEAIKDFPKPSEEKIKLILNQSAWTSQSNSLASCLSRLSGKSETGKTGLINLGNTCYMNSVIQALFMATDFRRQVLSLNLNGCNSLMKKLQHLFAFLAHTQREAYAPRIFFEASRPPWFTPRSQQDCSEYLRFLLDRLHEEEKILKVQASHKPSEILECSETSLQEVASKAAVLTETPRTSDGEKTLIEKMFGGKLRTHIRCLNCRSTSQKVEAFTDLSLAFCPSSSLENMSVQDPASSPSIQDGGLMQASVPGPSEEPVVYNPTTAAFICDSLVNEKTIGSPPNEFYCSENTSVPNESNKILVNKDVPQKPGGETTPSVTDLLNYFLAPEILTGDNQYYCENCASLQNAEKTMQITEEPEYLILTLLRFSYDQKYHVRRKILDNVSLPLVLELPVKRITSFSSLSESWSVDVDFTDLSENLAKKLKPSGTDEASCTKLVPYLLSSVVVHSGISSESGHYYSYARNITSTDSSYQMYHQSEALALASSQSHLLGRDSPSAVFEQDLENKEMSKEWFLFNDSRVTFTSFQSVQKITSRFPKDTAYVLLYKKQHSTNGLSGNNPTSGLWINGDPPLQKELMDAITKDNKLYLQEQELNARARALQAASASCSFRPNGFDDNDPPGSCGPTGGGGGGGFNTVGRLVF
Procedure, shortened: as §1

USP39 = biological target: T3, USP39 (UniProt Q53GS9)
T3 sequence (whole entry): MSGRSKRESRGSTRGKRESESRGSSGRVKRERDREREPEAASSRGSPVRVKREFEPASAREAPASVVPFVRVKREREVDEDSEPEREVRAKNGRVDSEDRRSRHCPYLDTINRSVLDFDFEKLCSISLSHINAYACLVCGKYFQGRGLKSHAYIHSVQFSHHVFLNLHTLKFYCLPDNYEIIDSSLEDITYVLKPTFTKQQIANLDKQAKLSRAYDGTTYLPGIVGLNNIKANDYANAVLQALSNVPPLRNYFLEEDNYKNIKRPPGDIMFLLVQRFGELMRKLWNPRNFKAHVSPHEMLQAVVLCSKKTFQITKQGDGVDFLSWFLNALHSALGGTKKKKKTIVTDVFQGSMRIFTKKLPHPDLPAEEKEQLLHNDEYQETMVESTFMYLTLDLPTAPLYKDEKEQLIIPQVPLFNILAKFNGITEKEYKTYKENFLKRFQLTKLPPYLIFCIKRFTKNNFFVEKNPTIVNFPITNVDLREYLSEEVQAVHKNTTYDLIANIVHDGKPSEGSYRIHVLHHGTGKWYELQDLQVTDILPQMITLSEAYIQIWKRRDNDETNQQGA
Procedure, shortened: as §1

USP4 = biological target: T4, USP4 (UniProt Q13107)
T4 sequence (whole entry): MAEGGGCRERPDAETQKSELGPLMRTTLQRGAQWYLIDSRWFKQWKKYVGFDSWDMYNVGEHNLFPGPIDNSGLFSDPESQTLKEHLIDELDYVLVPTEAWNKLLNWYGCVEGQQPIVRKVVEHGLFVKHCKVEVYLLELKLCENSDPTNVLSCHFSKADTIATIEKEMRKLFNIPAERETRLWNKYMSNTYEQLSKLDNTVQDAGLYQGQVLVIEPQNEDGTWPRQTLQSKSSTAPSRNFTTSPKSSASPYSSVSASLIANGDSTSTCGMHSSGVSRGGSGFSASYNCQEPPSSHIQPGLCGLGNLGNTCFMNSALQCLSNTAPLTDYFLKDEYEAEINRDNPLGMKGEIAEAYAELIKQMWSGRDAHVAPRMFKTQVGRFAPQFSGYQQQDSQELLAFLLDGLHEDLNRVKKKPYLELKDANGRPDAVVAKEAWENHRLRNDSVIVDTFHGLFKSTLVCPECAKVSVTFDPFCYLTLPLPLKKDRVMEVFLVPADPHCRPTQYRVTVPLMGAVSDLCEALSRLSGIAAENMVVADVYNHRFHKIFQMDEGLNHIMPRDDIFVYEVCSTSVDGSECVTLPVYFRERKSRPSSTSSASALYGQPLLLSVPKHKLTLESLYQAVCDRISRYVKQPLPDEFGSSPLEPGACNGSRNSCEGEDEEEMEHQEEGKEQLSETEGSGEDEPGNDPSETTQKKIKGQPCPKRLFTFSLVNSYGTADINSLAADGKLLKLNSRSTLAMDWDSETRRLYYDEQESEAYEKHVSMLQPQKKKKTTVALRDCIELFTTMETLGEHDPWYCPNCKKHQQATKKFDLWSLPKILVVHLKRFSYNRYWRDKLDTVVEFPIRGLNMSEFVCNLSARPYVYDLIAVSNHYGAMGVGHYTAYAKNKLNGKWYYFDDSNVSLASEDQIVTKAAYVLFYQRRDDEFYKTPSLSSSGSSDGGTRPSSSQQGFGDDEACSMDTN
Procedure, shortened: as §1

Measured: log2 ratio of Biotin-Ahx-Ub-VS probe labelling

Sequence of USP34 (Q70CQ2 whole entry, the tested form may be a part): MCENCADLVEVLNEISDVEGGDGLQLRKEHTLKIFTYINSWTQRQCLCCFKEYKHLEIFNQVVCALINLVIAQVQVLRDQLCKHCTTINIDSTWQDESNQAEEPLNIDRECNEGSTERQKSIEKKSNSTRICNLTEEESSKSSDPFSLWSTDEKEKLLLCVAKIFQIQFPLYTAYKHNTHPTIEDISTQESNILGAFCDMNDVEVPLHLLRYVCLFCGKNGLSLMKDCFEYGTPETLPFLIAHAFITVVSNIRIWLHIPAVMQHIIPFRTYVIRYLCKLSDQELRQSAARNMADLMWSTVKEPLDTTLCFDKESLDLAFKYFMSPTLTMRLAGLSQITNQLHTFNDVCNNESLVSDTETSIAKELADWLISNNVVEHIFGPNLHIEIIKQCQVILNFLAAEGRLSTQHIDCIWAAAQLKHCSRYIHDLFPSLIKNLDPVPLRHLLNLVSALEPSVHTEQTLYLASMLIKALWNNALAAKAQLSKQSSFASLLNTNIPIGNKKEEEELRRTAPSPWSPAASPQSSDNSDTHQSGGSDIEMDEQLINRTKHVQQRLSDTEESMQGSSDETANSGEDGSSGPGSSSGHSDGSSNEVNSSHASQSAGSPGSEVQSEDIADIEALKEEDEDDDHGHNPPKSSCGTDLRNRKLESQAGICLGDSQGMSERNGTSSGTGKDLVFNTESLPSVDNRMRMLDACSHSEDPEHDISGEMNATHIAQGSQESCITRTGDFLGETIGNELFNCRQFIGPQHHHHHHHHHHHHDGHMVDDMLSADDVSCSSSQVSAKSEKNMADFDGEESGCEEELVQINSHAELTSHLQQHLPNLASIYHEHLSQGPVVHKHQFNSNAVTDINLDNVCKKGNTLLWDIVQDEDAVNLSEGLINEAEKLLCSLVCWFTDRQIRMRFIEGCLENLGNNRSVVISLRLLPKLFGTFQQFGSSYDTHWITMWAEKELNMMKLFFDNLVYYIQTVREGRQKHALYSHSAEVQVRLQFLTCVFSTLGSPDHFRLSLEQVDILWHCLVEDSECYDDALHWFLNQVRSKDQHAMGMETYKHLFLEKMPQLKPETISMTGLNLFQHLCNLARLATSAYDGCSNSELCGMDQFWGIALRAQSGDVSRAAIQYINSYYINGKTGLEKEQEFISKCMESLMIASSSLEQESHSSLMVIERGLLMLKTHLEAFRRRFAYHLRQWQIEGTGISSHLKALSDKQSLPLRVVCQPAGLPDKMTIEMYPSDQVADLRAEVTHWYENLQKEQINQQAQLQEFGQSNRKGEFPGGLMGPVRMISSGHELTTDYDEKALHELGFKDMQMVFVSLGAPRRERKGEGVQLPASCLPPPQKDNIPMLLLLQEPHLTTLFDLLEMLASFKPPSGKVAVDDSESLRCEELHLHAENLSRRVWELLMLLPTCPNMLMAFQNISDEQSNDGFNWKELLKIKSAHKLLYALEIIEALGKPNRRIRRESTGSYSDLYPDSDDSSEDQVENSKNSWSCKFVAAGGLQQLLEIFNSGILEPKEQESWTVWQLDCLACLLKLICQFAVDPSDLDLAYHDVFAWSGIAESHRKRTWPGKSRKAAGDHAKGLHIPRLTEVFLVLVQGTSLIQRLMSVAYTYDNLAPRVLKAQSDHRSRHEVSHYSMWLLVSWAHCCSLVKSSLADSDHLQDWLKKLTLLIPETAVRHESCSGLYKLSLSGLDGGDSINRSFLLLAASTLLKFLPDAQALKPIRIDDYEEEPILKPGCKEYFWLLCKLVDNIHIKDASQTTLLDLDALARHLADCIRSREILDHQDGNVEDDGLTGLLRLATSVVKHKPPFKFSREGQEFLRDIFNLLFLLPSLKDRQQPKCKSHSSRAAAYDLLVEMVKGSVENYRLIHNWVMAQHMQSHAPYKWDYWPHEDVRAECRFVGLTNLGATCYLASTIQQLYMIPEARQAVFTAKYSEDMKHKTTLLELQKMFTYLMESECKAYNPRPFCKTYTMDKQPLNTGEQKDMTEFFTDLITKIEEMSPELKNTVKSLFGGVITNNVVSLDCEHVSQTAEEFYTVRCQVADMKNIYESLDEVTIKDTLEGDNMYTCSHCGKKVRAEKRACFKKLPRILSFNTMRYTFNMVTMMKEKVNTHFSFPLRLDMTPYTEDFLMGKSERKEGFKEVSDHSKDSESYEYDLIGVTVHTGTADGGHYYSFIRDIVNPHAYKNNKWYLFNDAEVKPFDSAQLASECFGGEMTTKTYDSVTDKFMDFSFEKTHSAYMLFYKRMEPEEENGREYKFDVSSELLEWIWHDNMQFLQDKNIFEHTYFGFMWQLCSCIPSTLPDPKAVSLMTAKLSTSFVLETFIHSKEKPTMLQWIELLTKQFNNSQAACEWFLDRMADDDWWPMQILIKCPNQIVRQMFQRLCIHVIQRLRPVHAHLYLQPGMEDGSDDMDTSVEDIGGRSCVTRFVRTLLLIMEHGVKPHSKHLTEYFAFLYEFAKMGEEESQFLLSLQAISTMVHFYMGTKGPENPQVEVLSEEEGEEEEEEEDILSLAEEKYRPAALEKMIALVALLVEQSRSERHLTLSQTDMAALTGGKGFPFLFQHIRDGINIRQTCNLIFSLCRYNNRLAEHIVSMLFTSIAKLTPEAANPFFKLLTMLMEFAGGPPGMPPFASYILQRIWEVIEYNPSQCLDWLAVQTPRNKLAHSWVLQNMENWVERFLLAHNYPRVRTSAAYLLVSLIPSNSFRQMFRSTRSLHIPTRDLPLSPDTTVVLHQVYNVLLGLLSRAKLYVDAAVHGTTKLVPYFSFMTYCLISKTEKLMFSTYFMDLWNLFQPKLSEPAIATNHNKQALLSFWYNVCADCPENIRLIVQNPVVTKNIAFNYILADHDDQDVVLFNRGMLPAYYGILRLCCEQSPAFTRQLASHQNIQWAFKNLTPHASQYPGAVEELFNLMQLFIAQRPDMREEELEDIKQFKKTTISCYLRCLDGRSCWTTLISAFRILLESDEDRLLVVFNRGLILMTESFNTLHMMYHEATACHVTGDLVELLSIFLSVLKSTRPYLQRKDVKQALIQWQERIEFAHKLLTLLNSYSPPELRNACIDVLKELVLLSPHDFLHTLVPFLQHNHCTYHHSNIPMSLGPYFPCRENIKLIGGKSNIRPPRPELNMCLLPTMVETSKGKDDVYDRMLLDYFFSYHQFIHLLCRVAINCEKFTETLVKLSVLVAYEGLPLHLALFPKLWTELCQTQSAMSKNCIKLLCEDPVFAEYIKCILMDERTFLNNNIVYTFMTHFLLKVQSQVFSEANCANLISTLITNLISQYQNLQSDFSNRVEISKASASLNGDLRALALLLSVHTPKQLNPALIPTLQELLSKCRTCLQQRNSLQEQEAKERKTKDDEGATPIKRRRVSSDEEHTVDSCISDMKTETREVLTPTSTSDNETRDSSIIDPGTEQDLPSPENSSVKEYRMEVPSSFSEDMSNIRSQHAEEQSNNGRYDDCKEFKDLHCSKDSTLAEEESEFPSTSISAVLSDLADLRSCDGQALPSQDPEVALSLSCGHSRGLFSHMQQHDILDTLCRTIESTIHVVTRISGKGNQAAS

O=C(CCl)NCC1(c2ccccc2)CC1
inactive: USP34 -0.227 | USP36 -0.0695 | USP38 0.127 | USP39 -0.168 | USP4 -0.0752

— the supplement of paper PMC11732987, “Enantioselective OTUD7B fragment discovery through chemoproteomics screening and high-throughput optimisation” (Communications Chemistry, 2025)
